Assay outcomes: PubChem BioAssay, National Center for Advancing Translational Sciences (NCATS)
Sampled rows, rich in hits. Any-hit rate of the full collection: about 4.6%.
D1 ag: agonists of human D1 dopamine receptor; HEK293 T-REx D1 cells, calcium flux, agonist mode; activation, % at 2 µM; actives 1% (n = 360,000); AID 504660; further: 0% is about no effect
Target sequence (P21728 whole entry, looked up): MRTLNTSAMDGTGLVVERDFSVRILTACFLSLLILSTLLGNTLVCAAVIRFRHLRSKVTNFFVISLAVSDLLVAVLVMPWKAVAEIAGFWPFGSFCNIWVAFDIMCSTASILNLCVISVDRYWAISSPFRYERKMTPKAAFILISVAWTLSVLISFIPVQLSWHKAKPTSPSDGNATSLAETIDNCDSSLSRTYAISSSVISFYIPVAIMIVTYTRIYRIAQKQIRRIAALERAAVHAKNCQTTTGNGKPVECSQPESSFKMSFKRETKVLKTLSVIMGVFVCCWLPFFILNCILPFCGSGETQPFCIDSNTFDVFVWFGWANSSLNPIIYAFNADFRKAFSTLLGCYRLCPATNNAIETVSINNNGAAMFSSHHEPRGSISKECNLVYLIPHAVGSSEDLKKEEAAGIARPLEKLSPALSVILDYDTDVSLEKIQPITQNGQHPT
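Inducible HEK293 T-REx D1 cells, force-coupled to calcium signalling, were plated at 4000 cells/well with tetracycline and held overnight at 30 C. After no-wash calcium dye loading, compound-evoked calcium rise over 180 s flagged agonists.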
D1 antagonist: blocks dopamine activation of the human D1 receptor. P21728. HEK293 TREx D1 cells, calcium flux, dopamine EC80; active compounds read low. activity change, negative = inhibition, % at 10 µM. actives 3.2% (n = 360,000). AID 504652; in the data active means activity change below about -30%; further: on the % scale 0 is the no-effect control and ±100 the full control effect
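Cells carrying a force-coupled, tetracycline-inducible human D1 receptor report calcium flux. Each well gets a 10 s baseline, compound with 180 s monitoring, then an EC80 dopamine stimulus with a second 180 s kinetic read.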
D1 potentiator: human D1 dopamine receptor positive modulation. HEK293 TREx D1 cells, calcium flux, dopamine EC20 potentiation. potentiation, % at 10 µM. actives 0.036% (n = 360,000); in the data active means potentiation above about 30%; further: 0% is about no effect
TRHR enhancer-1: allosterically enhances the human TRH receptor; P34981; TRHR cells, fluo-8 calcium fluorescence, EC20 TRH enhancement; enhancement, % at 2 µM; actives 0.66% (n = 360,000); AID 493056; in the data active means enhancement above about 30%; further: 0% is about no effect
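TRHR-expressing cells loaded with fluo-8 calcium dye were read kinetically (ex 480/em 530) during compound addition, then stimulated with an EC20 of TRH (10 nM final). Enhancement of the Gq-mediated intracellular calcium response was scored.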
TRHR agonist-1: activates the human TRH receptor. actives 0.18% (n = 360,000). TRHR cells, calcium flux fluo-8, FDSS agonist mode. activation, % at 2 µM. P34981. AID 493084; further: 0% is about no effect
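Agonist-mode FDSS calcium read (Ex 480/Em 530, 1 s cycles) in 1536-well TRHR cells with fluo-8 dye, after 10-cycle baseline and 23 nL compound addition; TRH at EC20 (10 nM final) added afterwards for the enhancer phase.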
TRHR enhancer-2: human TRH receptor allosteric enhancement confirmation; activity change, negative = inhibition, % at 46.1 µM; shares compounds with TRHR enhancer-1; TRH receptor cell assay, enhancer confirmation qHTS; 970 tested, under 10 active; active means well fitted curve in the direction sought with a large enough effect; inconclusive means small, poorly fitted or top-dose-only effect, or another doubt; inactive means no such curve, though single readings can be large; an effect the other way counts as inactive or inconclusive;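 further: compound effect scored on response to added TRH at EC20 of 10 nM; 0% is about no effect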
TRHR agonist-2: confirmation of human TRH receptor agonists. TRHR-expressing cells, agonist activation read-out. Potency, µM (top dose mostly 46.1 µM), for inactives: top-dose activation, hits mostly activators. shares compounds with TRHR enhancer-1. actives 8% (n = 970); active means well fitted curve in the direction sought with a large enough effect; inconclusive means small, poorly fitted or top-dose-only effect, or another doubt; inactive means no such curve, though single readings can be large; an effect the other way counts as inactive or inconclusive; further: potency means the concentration at half of the fitted maximal effect; 0% is about no effect; nearly all actives have a fitted effect of over 75% in size
Active calls of the source: *; u = inconclusive; x = no result given; ! = not confirmed by another sample. Unless noted, no stated cut-off is given here; in the data, active means activation above about 30%; inactive means the rest.

SMILES	D1 ag	D1 antagonist	D1 potentiator	TRHR enhancer-1	TRHR agonist-1	TRHR enhancer-2	TRHR agonist-2
NC(=O)c1c(NC(=O)CN2CCOCC2)sc2c1CCC2	2	9	-5	66*	0	-16	2%
Cc1cccc(N(C)S(=O)(=O)c2c[nH]c3ccc([N+](=O)[O-])cc23)c1	3	-28	-9	-1	1	x	x
O=C(NCCc1ccccc1)C1CCN(c2ncnc3c2nc2n3CCCCC2)CC1	0	-2	2	1	-1	x	x
CN(CCc1cnn(C)c1)C(=O)C1CCC(=O)N(CC2CCCCC2)C1 (stereo unspecified)	2	-2	1	66*	1	-9	-1%
COc1ccc(C)cc1NS(=O)(=O)c1ccc2c3c(cccc13)C(=O)N2	9	-2	-2	-8	-1	x	x
COCCCNC(=O)c1c(NC(=O)Cc2coc3cc(C)cc(C)c23)sc2c1CCCC2	2	-8	1	-1	1	x	x
CCCCOc1ccc(C(=O)NCC(=O)NCCOc2ccccc2OC)cc1	1	8	-2	74*	0	11	5%
Cc1nn2c(=O)cc(COC(=O)c3ccc(NC(=O)CCc4ccccc4)cc3)nc2s1	2	2	1	-4	2	x	x
C#CCN(C)CC/C=C1\c2ccccc2CSc2ccccc21	3	-2	-23	-3	74*	-6	1%
CN(C)CCNC(=O)c1ccc(CS(=O)(=O)c2c(Cl)cccc2Cl)o1	5	25	-3	1	0	x	x
Cc1ccc(NC(=S)NCc2cccs2)cc1	0	-12	0	1	0	x	x
CCOC(=O)C1CCCN(c2nc3ccccc3nc2C(C#N)C(=O)OC(C)C)C1 (stereo unspecified)	4	7	-4	-7	42*	1	u
CNCCOCC(O)CSc1ccccc1 (stereo unspecified)	2	-16	-4	-1	0	x	x
Cc1ccc(S(=O)(=O)NC(N)=NCCC[C@@H](N)C(=O)Nc2cc(C(F)(F)F)ccc2Cl)cc1	1	-15	1	17	-1	x	x
O=C(NCc1ccccc1Cl)c1ccc(NC(=O)N2CCSc3ccccc32)cc1	3	-15	-3	3	0	x	x
CCc1cccc(NC(=O)C(Cc2ccccc2)NS(=O)(=O)c2cccs2)c1 (stereo unspecified)	5	13	0	3	0	x	x
COc1ccc(C(=O)C2CCN(CC(=O)Nc3ccc(OC)cc3OC)CC2)cc1	0	-17	-2	1	0	x	x
O=C(CCc1nnc(Cc2c[nH]c3ccccc23)o1)NCC1CC12CCCCC2 (stereo unspecified)	1	4	-2	-1	0	x	x
CC(=O)Nc1sc(/C(C#N)=C/c2ccc(Cl)c(Cl)c2)nc1-c1ccc(C)cc1	283*	-49*	-10	-1	68*	-10	7.3µM*
CC(C)c1ccc(Nc2ncnc3c2c(-c2ccccc2)cn3-c2ccccc2)cc1	-1	7	-1	-2	0	x	x
COc1cc(/C=C2\SC(=S)N(NS(=O)(=O)c3ccc(C)cc3)C2=O)ccc1O	82*	-9	4	-5	36*	-3	u
COc1ccc(-c2nn(C)c3sc(C(=O)N4CCN(c5ccccc5F)CC4)cc23)cc1OC	-1	2	4	19	0	x	x
O=C(Cc1ccc(Cl)cc1)Nc1ncc([N+](=O)[O-])s1	31*	-43*	-6	-14	2	x	x
CC(NC(=O)c1cc(Br)cs1)C1CCCO1 (stereo unspecified)	-3	-12	0	52*	0	-4	-1%
CC1=C(C(=O)Nc2ccccc2)C(c2ccncc2)n2nc(SCc3ccccc3F)nc2N1 (stereo unspecified)	2	-3	-1	11	0	x	x
SMILES	D1 ag	D1 antagonist	D1 potentiator	TRHR enhancer-1	TRHR agonist-1	TRHR enhancer-2	TRHR agonist-2
Cc1ccc2cc(NC(=O)c3ccccc3C)ccc2n1	2	20	6	50*	0	2	1%
COc1c(C)cc(C(=O)C2CCCN(C(=O)CCc3scnc3C)C2)cc1C (stereo unspecified)	4	0	-6	53*	-1	-3	-1%
CN1CCS/C1=C\C=C1/SC(=S)N(CC(=O)O)C1=O	129*	6	-7	2	29	23	21µM*
CS(=O)(=O)c1ccc(C(=O)NCc2ccc(F)cc2)cc1	1	12	-3	60*	0	-1	6%
Cc1ccc(C2C(C(=O)c3ccco3)=C(O)C(=O)N2c2nnc(C)s2)cc1 (stereo unspecified)	18	-5	14	13	17	x	x
CCO[C@H]1OC(C(=O)NC2CC2)=C[C@@H](C)[C@@H]1CCCO	-3	16	5	44*	-1	-1	-1%
CC(C)Oc1ccc(/C=C(/NC(=O)c2ccccc2)C(=O)NCCC(=O)O)cc1	1	-16	-1	47*	0	-2	0%
CCc1nnc(NC(=O)CCC(=O)N2CCN(Cc3cc(Cl)ccc3OC)CC2)s1	4	7	-7	64*	0	0	2%
CC(=O)Nc1ccc2nc(CN3CCN(CC(C)C)C(CCO)C3)ccc2c1 (stereo unspecified)	2	-20	-3	-3	1	x	x
CC(=O)c1ccc(NC(=O)C2CCCN(S(=O)(=O)c3cn(C)cn3)C2)cc1 (stereo unspecified)	0	3	-1	-2	1	x	x
COc1ccc(-c2cc(C(=O)Nc3cc(C)nn3-c3ccccc3)no2)cc1OC	0	-2	-2	57*!	0	-7	2%
O=C(NC1CCCCC1)N1CCN(S(=O)(=O)c2ccc(F)cc2)CC1	0	-22	-6	46*	0	-3	1%
Cc1ccc(NC(=O)CC2Nc3cc(C)c(C)cc3NC2=O)c(C)c1 (stereo unspecified)	1	-8	2	-3	0	x	x
O=C1/C(=C\c2ccc(O)c(O)c2)SC(=S)N1Cc1ccccc1	78*	-4	5	-2	-1	x	x
CC(=O)c1ccc(N=C2NC(=O)C(CO)(CO)S2)cc1	2	0	-1	-7	1	x	x
Cc1cc(C(=O)NCCN2CCOCC2)ccc1[N+](=O)[O-]	2	-1	-4	45*	1	0	-1%
O=C(Nc1ccccc1)/C(=C/c1ccc2c(c1)OCO2)NC(=O)c1ccco1	3	0	-7	52*	0	2	0%
Cc1cc(OCc2cc(C(=O)N(C)Cc3ccccn3)no2)cc(C)c1Cl	3	0	-2	12	-1	x	x
Cn1c(=O)[nH]c(=O)c2c1nc(NCc1ccccc1)n2Cc1ccc(F)cc1	1	-10	-7	48*	-1	5	1%
